The source made the active and inactive calls.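 Rule for the calls, unless noted: active = inhibition at or above 50% at 10 µM; inactive = inhibition below 50%.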
How the values were obtained:
[1] = inhibitors of TNFa-induced NFkB p65 translocation, primary screen, imaging, HUVEC, MLSMR starter and 10KST1 sets (AID 438;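 active = inhibition above 20% together with a positive visual image hit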;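 note: compound added about 3h40 before a 20 min TNFalpha stimulation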;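 for inhibition: signal is the nuclear over cytoplasmic p65 intensity ratio per well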); settings: HUVEC TNFa-induced p65 nuclear translocation; cell count: measured here: nuclei count (cytotoxicity indicator), at 2.08 µM; inhibition: at 2 µM, stronger effect = higher value, 0% TNFa-plus-vehicle, 100% no-TNFa wells
[2] = reduction of polyQ htt aggregates in cells – imaging, exon1htt(103Q)mCFP cells, high-content imaging, primary screen (AID 483;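 active = visual image review flags a hit and inhibition of aggregation exceeds 20%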;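 note: compound exposure lasted 3 days before fixation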;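 for nuclei count: percent of the per-plate median nuclei count of sample wells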); settings: exon1htt(103Q)mCFP cell line, aggregate imaging, at 2 µM; inhibition of aggregation: stronger effect = higher value; nuclei count: measured here: cell count, toxicity
[3] = endothelial E-selectin expression blockers – imaging, HUVEC, immunofluorescence, MLSMR starter and 10KST1 sets, primary screen (AID 487;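 active = visually confirmed hit in the image check and inhibition above 20%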;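 for inhibition: signal is fraction of cell area covered by stained E-selectin grains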;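 for nuclei count: 100% = median nuclei count of all wells on the same plate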); settings: HUVEC TNFalpha-induced E-selectin immunofluorescence imaging, at 2 µM; inhibition: stronger effect = higher value; nuclei count: measured here: cell number, toxicity
[4] = biological target: Voltage-gated potassium channel subunit beta-2 (Rattus norvegicus) (UniProt P62483); assay: inhibitors of rat Kvbeta2 reductase activity – biochemical, NADPH fluorescence, primary screen (AID 622;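 active = fluorescence slope higher than the sample average by over 3 SD, cut at about -0.22 in these data, passing the limit was not always enough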;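 note: slope of raw intensity against log time taken from 70 to 1610 s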); settings: recombinant KvBeta, 4-cyanobenzaldehyde reduction, at 10 µM, stronger effect = higher value
Sequence of Voltage-gated potassium channel subunit beta-2 (Rattus norvegicus) (P62483 whole entry, looked up): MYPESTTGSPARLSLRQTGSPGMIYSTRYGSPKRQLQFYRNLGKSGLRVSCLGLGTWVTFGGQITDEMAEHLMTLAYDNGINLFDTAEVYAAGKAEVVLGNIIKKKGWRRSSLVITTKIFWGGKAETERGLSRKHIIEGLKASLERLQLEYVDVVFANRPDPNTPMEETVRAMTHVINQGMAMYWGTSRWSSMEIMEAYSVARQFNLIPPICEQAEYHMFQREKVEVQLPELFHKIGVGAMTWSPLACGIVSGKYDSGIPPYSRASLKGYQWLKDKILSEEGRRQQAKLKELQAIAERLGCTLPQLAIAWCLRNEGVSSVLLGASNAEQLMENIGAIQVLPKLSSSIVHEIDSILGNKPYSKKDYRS

[5] = biological target: Voltage-gated potassium channel subunit beta-2 (Rattus norvegicus) (UniProt P62483); assay: enhancers of rat Kvbeta2 NADPH turnover – biochemical, NADPH fluorescence, primary screen (AID 623;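 active = NADPH fluorescence slope more negative than the mean of all samples by about 3 SD, 99.7% confidence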;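 note: fluorescence intensity change per second fitted from 20 to 320 s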); settings: Recombinant KvBeta, NADPH fluorescence decrease slope, 10 min; at 10 µM; stronger effect = lower value
[6] = biological target: Alpha-2C adrenergic receptor (Homo sapiens) (UniProt P18825); assay: compounds altering alpha2C-coupled GIRK flux – cell-based, HEK293 alpha2C/GIRK1/2, thallium flux, primary screen (AID 624;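 active = fluorescence slope after compound addition differing from the mean of all screened samples at 99.7% confidence, in either direction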;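 note: slope of fluorescence ratio to pre-addition baseline per second over 15 to 24 s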); settings: thallium flux BTC fluorescence, at 10 µM, actives lie on both sides
Sequence of Alpha-2C adrenergic receptor (Homo sapiens) (P18825 whole entry, looked up): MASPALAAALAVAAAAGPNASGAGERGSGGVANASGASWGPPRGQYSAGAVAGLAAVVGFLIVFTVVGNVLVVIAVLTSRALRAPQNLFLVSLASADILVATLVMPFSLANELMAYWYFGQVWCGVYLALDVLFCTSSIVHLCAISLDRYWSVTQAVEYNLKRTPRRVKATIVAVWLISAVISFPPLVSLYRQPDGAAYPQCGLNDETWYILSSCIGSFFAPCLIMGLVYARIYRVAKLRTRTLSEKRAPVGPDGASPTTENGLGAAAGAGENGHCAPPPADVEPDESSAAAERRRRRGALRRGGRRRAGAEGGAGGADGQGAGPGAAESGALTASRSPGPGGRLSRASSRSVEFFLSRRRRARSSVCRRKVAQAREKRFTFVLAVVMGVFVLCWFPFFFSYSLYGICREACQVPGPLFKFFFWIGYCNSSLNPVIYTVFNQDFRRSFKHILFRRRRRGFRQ

[7] = blockers of RIG-like receptor reporter activation – cell-based, Sendai virus stimulus, luciferase, 10K MLSCN set, TLR/RLR signaling modifier project, primary screen (AID 602276); settings: HEK293 RL24 IRF3 luciferase reporter, at 10 µM, stronger effect = higher value;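 note: firefly luciferase from ISG56 promoter only with Renilla not read in this screen; 0% = Sendai virus plus DMSO and 100% = medium plus DMSO without virus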
[8] = TLR3 IRF3 reporter activation blockers – cell-based, poly I:C stimulus, luciferase, 10K MLSCN set, primary screen (AID 602277;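 active = inhibition of the reporter signal at or above 50%; inactive = inhibition below 50%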); settings: HEK293-TLR3 RL24 IRF3 luciferase reporter, at 10 µM, stronger effect = higher value

SMILES	cell count [1]	inhibition [1]	inhibition of aggregation [2]	nuclei count [2]	inhibition [3]	nuclei count [3]	fluorescence slope [4]	NADPH fluorescence slope [5]	slope [6]	inhibition [7]	inhibition [8]
CCCn1c(OC)nc2c1c(=O)n(C)c(=O)n2C	660	-3.7% (inactive)	2.9% (inactive)	104%	-34.6% (inactive)	124%	-0.426 (inactive)	-5.4e-05 (inactive)	0.00615 (inactive)	15.2% (inactive)	33.4% (inactive)
COc1ccccc1Cn1c(-c2ccco2)nc2nc3ccccc3nc21	612	-10.5% (inactive)	-8.4% (inactive)	109%	-13.1% (inactive)	117%	-0.366 (inactive)	-7.7e-06 (inactive)	0.00597 (inactive)	1.34% (inactive)	-13.9% (inactive)
CC1(C)CC(=O)C(CC2=C(O)CC(C)(C)CC2=O)=C(O)C1	628	-6.7% (inactive)	15.8% (inactive)	90.9%	-24.2% (inactive)	112%	-0.386 (inactive)	-1.3e-05 (inactive)	0.00397 (inactive)	7.41% (inactive)	23.2% (inactive)
CCCCCCc1ccc(-c2ncc(N)cn2)cc1	478	3.5% (inactive)	26.5% (inactive)	110%	-42.4% (inactive)	109%	-0.509 (inactive)	6.3e-06 (inactive)	0.00484 (inactive)	-9.96% (inactive)	-78.9% (inactive)
CCCNC(=O)c1ccccc1C(=O)NCCC	386	-1.6% (inactive)	23.1% (inactive)	94.4%	-3.9% (inactive)	115%	-0.53 (inactive)	0.000133 (inactive)	0.00613 (inactive)	15.6% (inactive)	18% (inactive)
CCOC(=O)N1CCC(NC(=O)c2ccc(CS(=O)(=O)c3c(Cl)cccc3Cl)o2)CC1	608	-3.7% (inactive)	10.7% (inactive)	94.3%	-44.1% (inactive)	104%	-0.611 (inactive)	2.7e-05 (inactive)	0.00587 (inactive)	16.5% (inactive)	0.288% (inactive)
CC1CN(C(=O)CSc2nnc(-c3ccc(Cl)cc3)n2C)CC(C)O1 (stereo not drawn)	345	1.1% (inactive)	-13.2% (inactive)	91.5%	-122% (inactive)	124%	-0.275 (inactive)	-3.8e-05 (inactive)	0.00669 (inactive)	-5.39% (inactive)	-17.3% (inactive)
O=C(CSc1ncnc2nc[nH]c12)c1ccc(Cl)cc1	728	-12.4% (inactive)	9.4% (inactive)	101%	5.4% (inactive)	95%	-0.5 (inactive)	-1.4e-05 (inactive)	0.00583 (inactive)	-2.82% (inactive)	-23.1% (inactive)
C/C(Nc1cccc(F)c1)=C(/C#N)C(N)=O	640	3.4% (inactive)	1.6% (inactive)	104%	48.6% (inactive)	106%	-0.361 (inactive)	-3.8e-05 (inactive)	0.00545 (inactive)	-10.6% (inactive)	-10.3% (inactive)
CC1(C)C(=O)Nc2ccccc2N1C(=O)COC(=O)Cn1cnc2ccccc2c1=O	465	2.5% (inactive)	-1.8% (inactive)	107%	-67.7% (inactive)	116%	-0.364 (inactive)	-1.3e-05 (inactive)	0.00422 (inactive)	7.38% (inactive)	20.1% (inactive)
CCOC(=O)C1CCCN(C(=O)c2sc3nc(-c4ccccc4)cn3c2C)C1 (stereo not drawn)	631	13.2% (inactive)	5.7% (inactive)	103%	67.6% (active)	76.5%	-0.544 (inactive)	1.7e-05 (inactive)	0.00524 (inactive)	-20.7% (inactive)	-120% (inactive)
Cc1c2cnn(CC(=O)N3CCN(c4ncccn4)CC3)c(=O)c2c(C)n1Cc1ccc(F)cc1	405	-9.2% (inactive)	4.7% (inactive)	99.5%	-130% (inactive)	118%	-0.371 (inactive)	-3.3e-05 (inactive)	0.00444 (inactive)	-14.2% (inactive)	-8.56% (inactive)
CCCCC(=O)Nc1ccc(NC(=O)C2CC2)nc1	558	19.2% (inactive)	16% (inactive)	67.6%	22.7% (inactive)	94.2%	-0.474 (inactive)	-6e-05 (inactive)	0.00505 (inactive)	3.06% (inactive)	-2.76% (inactive)
Cc1noc(C)c1CSc1nc2cc(S(=O)(=O)N3CCOCC3)ccc2o1	515	-12.1% (inactive)	-33.5% (inactive)	135%	-52% (inactive)	118%	-0.478 (inactive)	-0.000262 (inactive)	0.00432 (inactive)	16.1% (inactive)	19.5% (inactive)
CSC1=NCCN1C(=O)c1ccc(S(=O)(=O)N2CCCC2)cc1	611	0.8% (inactive)	9.6% (inactive)	107%	-7.2% (inactive)	105%	-0.592 (inactive)	-1.6e-05 (inactive)	0.00671 (inactive)	11.2% (inactive)	33.2% (inactive)
Cc1ccc(NC(=O)c2ccco2)c(NC(=O)c2cccs2)c1	684	4.8% (inactive)	9.4% (inactive)	103%	-119% (inactive)	111%	-0.375 (inactive)	2e-06 (inactive)	0.00493 (inactive)	14.6% (inactive)	16.5% (inactive)
COc1ccc(C(CNC(=O)c2cc(C)oc2C)N2CCOCC2)cc1 (stereo not drawn)	711	-0.8% (inactive)	-5.3% (inactive)	103%	-140% (inactive)	145%	-0.609 (inactive)	-9.2e-06 (inactive)	0.00615 (inactive)	11.1% (inactive)	15.8% (inactive)
CC1CCCCC1NC(=O)C1CCN(C(=O)NC2CCCCC2)CC1 (stereo not drawn)	172	-4.9% (inactive)	20.6% (inactive)	71.9%	2.1% (inactive)	79.8%	-0.448 (inactive)	-4.6e-05 (inactive)	0.00366 (inactive)	13.5% (inactive)	28.2% (inactive)
CCCCCn1c(N2CCN(Cc3ccccc3)CC2)nc2c1c(=O)[nH]c(=O)n2C	675	1.9% (inactive)	-11.5% (inactive)	101%	-13.6% (inactive)	107%	-0.625 (inactive)	-2.8e-05 (inactive)	0.0038 (inactive)	14.2% (inactive)	16.8% (inactive)
c1ccc(OCc2nc(-c3ccccc3)no2)cc1	300	2.6% (inactive)	12.9% (inactive)	87.7%	-72.6% (inactive)	91.1%	-0.539 (inactive)	4.5e-05 (inactive)	0.0046 (inactive)	-80.4% (inactive)	-193% (inactive)
O=C(NCC1CCCO1)C1c2ccccc2C(=O)N1C1CCCCCC1 (stereo not drawn)	445	-9.2% (inactive)	-4.3% (inactive)	101%	-38.3% (inactive)	109%	-0.621 (inactive)	2.7e-06 (inactive)	0.00613 (inactive)	11.3% (inactive)	15.1% (inactive)
COc1ccc(N2C(=O)CC(N3CCN(c4ccccc4F)CC3)C2=O)cc1 (stereo not drawn)	698	-8.7% (inactive)	-1.9% (inactive)	108%	32.2% (inactive)	84.3%	-0.538 (inactive)	-2.3e-05 (inactive)	0.00511 (inactive)	6.58% (inactive)	10.1% (inactive)
O=C(Nc1cnccn1)c1cccs1	655	-17.2% (inactive)	-13.1% (inactive)	122%	-34.1% (inactive)	110%	-0.517 (inactive)	-2.8e-05 (inactive)	0.00591 (inactive)	10.2% (inactive)	12.3% (inactive)
Cn1cc(Cl)c(C(=O)NC2CCCC2)n1	452	-8.5% (inactive)	26.8% (inactive)	64.4%	-25.2% (inactive)	104%	-0.594 (inactive)	-3.1e-05 (inactive)	0.00694 (inactive)	-2.09% (inactive)	4.05% (inactive)
O=C(CN1CCCN(S(=O)(=O)c2ccc(F)cc2)CC1)Nc1ccccc1Br	220	-1.3% (inactive)	2% (inactive)	108%	-17.3% (inactive)	118%	-0.504 (inactive)	2.2e-05 (inactive)	0.00558 (inactive)	3.65% (inactive)	9.12% (inactive)
O=C(CCSc1nc(-c2ccco2)cc(C(F)(F)F)n1)NCCc1ccccc1	491	-8.3% (inactive)	-16.1% (inactive)	106%	23.2% (inactive)	104%	-0.387 (inactive)	-3.6e-05 (inactive)	0.00564 (inactive)	-7.29% (inactive)	-52.7% (inactive)
O=C(O)CCCC(=O)Nc1nc(-c2ccc(F)cc2)cs1	392	-1.3% (inactive)	-6.1% (inactive)	94.3%	-90.5% (inactive)	141%	-0.327 (inactive)	-1.1e-05 (inactive)	0.00291 (inactive)	6.78% (inactive)	14.9% (inactive)
C#CCN1C(=O)C(O)(CC(=O)c2cc(OC)ccc2OC)c2ccccc21 (stereo not drawn)	841	-2.9% (inactive)	1.3% (inactive)	97.5%	-183% (inactive)	124%	-0.411 (inactive)	-3.9e-05 (inactive)	0.00497 (inactive)	17.5% (inactive)	20% (inactive)

Reference: PubChem BioAssay
